A selection: hits, their analogues and other compounds. The true share with any hit is near 21%.
SARS PLpro yeast – inhibitors of SARS-CoV papain-like protease in yeast. S. cerevisiae expressing SARS-CoV PLpro, growth rescue. Potency, µM (top dose mostly 32.9 µM), hits mostly activators. 0.19% of 330,000 active; note: nearly all actives have a fitted effect of over 55% in size
Shiga toxin inh – inhibitors of Shiga toxin in Vero cells; 9.2% of 290,000 active; inhibition, % at 38.7 µM; Vero cells, Shiga toxin protein synthesis inhibition reporter; in the data active = inhibition mostly above about 28%, no sharp cut-off; inactive = mostly below about 43%
Pf growth 48h – inhibits P. falciparum growth in the first generation, 48 h; P. falciparum luciferase growth in erythrocytes, 48 h; Potency, µM (doses to about 28.7 µM), usual class: inhibitors; 5.9% of 310,000 active; AID 504832; active = well fitted inhibition curve with a large enough effect; inconclusive = small, poorly fitted or top-dose-only effect, or another doubt; inactive = no such curve, though single readings can be large or run the other way
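Growth was read as firefly luciferase luminescence after a 48 h, 37 C, 5% CO2 exposure of compounds to reporter-bearing P. falciparum cultures (0.1% parasitemia, 2% hematocrit final) in Albumax-supplemented RPMI 1640.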
NS1 inh – influenza NS1 inhibition; Potency, µM (series often up to 46.1 µM); AID 2326; 0.4% of 270,000 active; note: actives are rising curves; nearly all actives have a fitted effect of over 50% in size
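Recovery from NS1-induced slow growth read by OD600 in budding yeast switched to galactose assay medium (pH 6.0, -URA) at 1:100 dilution. Compound 23 nl per well; the matching strain lacking NS1 serves as control.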
CHX counter – affects cycloheximide protein synthesis inhibition readout, counter-screen; cell reporter, cycloheximide protein synthesis inhibition counterscreen; max response, %; 12% of 300,000 active; AID 2314; in the data active = max response mostly above about 13%, no sharp cut-off; inactive = mostly below about 14%; note: read at 38.3 µM for the half of the compounds with a filed dose
Pf growth 96h – inhibits malaria parasite growth, 96 h. Potency, µM (highest dose often 28.7 µM), usual class: inhibitors. P. falciparum luciferase reporter growth, 96 h. 6.9% of 320,000 active; active = well fitted inhibition curve with a large enough effect; inconclusive = small, poorly fitted or top-dose-only effect, or another doubt; inactive = no such curve, though single readings can be large or run the other way
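Compounds incubated with erythrocytes infected by luciferase-expressing P. falciparum (2% hematocrit, 0.05% parasitemia final) for 96 hours, 37 C in 5% CO2. Growth inhibition scored as decreased luciferase luminescence.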
Flu NS1 inh – validation of influenza NS1 protein function inhibitors. shares compounds with NS1 inh. influenza NS1 function cell assay, 15-point titration. activity change, negative = inhibition, % at 32.9 µM. 1,400 tested, under 10 active. AID 492980
PR8 titer – reduces influenza A/PR/8/34 replication in MDCK cells; MDCK infected influenza A/PR/8/34, virus titer TCID50; active compounds read low; 30% of 95 active; virus titer (log TCID50), log10 TCID50 at 5 µM; shares compounds with NS1 inh; call rule not given here
Each line names hits and unclear results; the compound was inactive in the other large screens (follow-up assays come after a bar, where shown). Unless noted, calls come from the whole dose curve.

O=C1N/C(=N/N=C/c2ccccc2)SC1(c1ccccc1)c1ccccc1	NS1 inh 14µM (no result: Pf growth 48h) | Flu NS1 inh inactive
Cc1c(C(=O)N2CCN(S(=O)(=O)c3cc(F)ccc3F)CC2)oc2ccccc12	Pf growth 48h inconclusive (no result: Shiga toxin inh, NS1 inh, CHX counter)
COc1ccccc1/C=N/NC(=O)c1nnn(-c2nonc2N)c1-c1cccs1	NS1 inh 2.2µM | Flu NS1 inh inactive
O=C(NNC(=O)c1ccc(Br)cc1)c1ccncc1	NS1 inh inconclusive (no result: Shiga toxin inh) | Flu NS1 inh inactive
COc1ccc(S(=O)(=O)N2CCC(N3CCCCC3)CC2)cc1	NS1 inh 1.1µM | Flu NS1 inh inactive
Cc1ccc2c(c1)C(c1ccccc1)N(C(=O)C(C)C)CC(=O)N2 (stereo not drawn)	NS1 inh inconclusive, Pf growth 96h inconclusive | Flu NS1 inh inactive
COc1cc(/C=C2\C(=O)NC(=O)N(c3ccccc3)C2=O)cc(OC)c1OC	NS1 inh 7.9µM, Pf growth 96h inconclusive | Flu NS1 inh inactive
OCCN(CCO)c1ccc(C(c2ccc(Cl)cc2)c2ccc(N(CCO)CCO)cc2Cl)c(Cl)c1	Pf growth 48h inconclusive, NS1 inh 14µM | Flu NS1 inh inactive
COc1ccc(C2CC(c3ccccc3Cl)Nc3ncnn32)cc1OC (stereo not drawn)	NS1 inh 4.47µM | Flu NS1 inh inconclusive
CC(C)C[C@H]1C(=O)N2CCCC2[C@]2(O)O[C@](NC(=O)[C@@H]3C=C4c5cccc6[nH]c(Br)c(c56)C[C@H]4N(C)C3)(C(C)C)C(=O)N12 (stereo partly drawn)	Pf growth 48h 3.38µM, NS1 inh 5.62µM, Pf growth 96h inconclusive (no result: SARS PLpro yeast, Shiga toxin inh, CHX counter) | Flu NS1 inh inconclusive
O=C(c1ccc(S(=O)(=O)N2CCCC2)cc1)N1CCN(c2ccccc2)CC1	NS1 inh 4.5µM, Pf growth 96h inconclusive | Flu NS1 inh inactive
Cc1cc(C(=O)OCC(=O)NC2CC2)c2ccccc2n1	none (no result: Shiga toxin inh, NS1 inh, CHX counter)
COc1ccc(C(=O)OC(C)C(=O)NC2CCCc3ccccc32)cc1OC (stereo not drawn)	Pf growth 48h inconclusive (no result: Shiga toxin inh, NS1 inh, CHX counter)
COc1ccc(-n2c(SCC(=O)Nc3ccc4c(c3)OCO4)nc3ccccc3c2=O)cc1	Pf growth 48h inconclusive, NS1 inh 22µM | Flu NS1 inh inactive
COC(=O)c1ccc2c(c1)N(Cc1nc(-c3ccc(Cl)cc3)oc1C)C(=O)C1CCCN21 (stereo not drawn)	none (no result: SARS PLpro yeast, Shiga toxin inh, Pf growth 48h, CHX counter, Pf growth 96h)
COc1cc(/C=N/N=C2/C(=O)Nc3ccccc32)cc(OC)c1O	none
O=C(CN1CCc2ccccc2C1)NCc1ccco1	NS1 inh inconclusive (no result: Pf growth 96h) | Flu NS1 inh inactive
CCOC(=O)C1=C(c2ccccc2)N=c2s/c(=C\c3ccc(O)cc3)c(=O)n2C1c1cccs1 (stereo not drawn)	Pf growth 48h 2.9µM, NS1 inh 7.1µM, Pf growth 96h 2.6µM | Flu NS1 inh inactive
CC(Nc1nc(-c2cccc(Br)c2)cs1)c1nc2cc(Cl)c(N3CCCCC3)cc2n1CCOCCO (stereo not drawn)	Pf growth 48h inconclusive, NS1 inh 10µM, Pf growth 96h inconclusive | Flu NS1 inh inactive
CC1CCCCC1NC(=O)c1cccc(NC2=NC3CS(=O)(=O)CC3S2)c1 (stereo not drawn)	none
CCCCNC(=O)CN(c1cc(C(F)(F)F)ccc1Cl)S(C)(=O)=O	NS1 inh 1µM, Pf growth 96h inconclusive | Flu NS1 inh inactive | PR8 titer inactive
O=C(CSc1ncnc2ccccc12)Nc1cccc(S(=O)(=O)N2CCOCC2)c1	Pf growth 96h inconclusive (no result: NS1 inh)
CCOc1ccc(OCCC(=O)OCC(=O)Nc2cc(S(=O)(=O)N3CCOCC3)ccc2C)cc1	none (no result: Shiga toxin inh, NS1 inh, CHX counter)
O=[N+]([O-])c1cccc(C(=NCc2ccccc2)NO)c1	none
CSc1cc(-c2ccc(Cl)cc2)c(C(=O)NN)s1	Pf growth 48h inconclusive, NS1 inh inconclusive, Pf growth 96h 12µM | Flu NS1 inh inactive
COc1ccc(-c2noc(CSc3nnc(Cc4ccccc4)n3-c3cccc(C)c3)n2)cc1OC	none (no result: Pf growth 96h)
Cc1cc2n(c1)CCn1c(C)ccc1-2	NS1 inh 13µM (no result: Pf growth 96h) | Flu NS1 inh inactive
COC(=O)c1ccc(C2C(C(=O)Nc3ccc(C)cc3C)=C(C)Nc3ncnn32)cc1 (stereo not drawn)	NS1 inh 22µM (no result: Pf growth 48h) | Flu NS1 inh inactive
O=C(CSc1nnc(-c2cc3ccccc3cc2O)n1Cc1ccco1)c1ccc(F)cc1	NS1 inh 8.91µM, Pf growth 96h inconclusive (no result: Pf growth 48h) | Flu NS1 inh inactive
CC(=NNC(=O)CCC(=O)Nc1ccccc1Cl)c1ccco1	none (no result: Shiga toxin inh, Pf growth 48h, NS1 inh, CHX counter, Pf growth 96h)
O=C(CSc1nc2ccccc2c(=O)n1-c1ccccc1Cl)Nc1cccc(S(=O)(=O)N2CCOCC2)c1	Pf growth 48h inconclusive, NS1 inh 11µM | Flu NS1 inh inactive | PR8 titer 6.7
CC(=O)/C(=C(/O)c1ccccc1)c1nc2ccccc2[nH]1	none (no result: NS1 inh)
COc1ccc2c(c1)nc(NCCO)n2C	NS1 inh 3.5µM | Flu NS1 inh inactive
Cc1ccc(C(=O)N/C(=C/c2ccco2)C(=O)N2CCCCCC2)cc1	NS1 inh inconclusive, Pf growth 96h inconclusive | Flu NS1 inh inactive
O=C1C(c2ccncc2)=C(O)c2ccccc21	NS1 inh 0.25µM, CHX counter 26 | Flu NS1 inh inactive
COc1cccc(/C=C2\C(=O)N(c3cccc(C)c3)C(=O)c3ccccc32)c1	Pf growth 48h inconclusive, NS1 inh inconclusive, Pf growth 96h inconclusive | Flu NS1 inh inconclusive
O=C(NCc1ccc2[nH]c3c(c2c1)CCCC3)c1ccc(S(=O)(=O)N2CCCC2)cc1	NS1 inh 12.6µM, Pf growth 96h 13.1µM | Flu NS1 inh inactive | PR8 titer 7
CCc1ccc(OCC(=O)NNC(=O)C2CCC2)cc1	Pf growth 96h inconclusive (no result: Shiga toxin inh, NS1 inh, CHX counter)
NC(=O)c1cc([N+](=O)[O-])ccc1NCc1cccc2ccccc12	Pf growth 48h inconclusive, Pf growth 96h inconclusive (no result: Shiga toxin inh, NS1 inh, CHX counter)
COc1ccccc1OCC(=O)NN=C(Cc1ccccc1)Cc1ccccc1	Pf growth 48h inconclusive, NS1 inh inconclusive, Pf growth 96h inconclusive
COc1ccc(OC)c(S(=O)(=O)N(C)CC(=O)O)c1	NS1 inh 1.8µM (no result: Pf growth 96h) | Flu NS1 inh inactive
CCC1CCCCN1CCCNC(=O)CN1C(=O)CSc2ccc(S(=O)(=O)N3CCC(C)CC3)cc21 (stereo not drawn)	NS1 inh 1.78µM | Flu NS1 inh inactive
O=C(CSc1nc2ccccc2c(=O)n1-c1ccc(F)cc1)Nc1cc(S(=O)(=O)N2CCOCC2)ccc1Cl	Pf growth 48h 6.6µM, NS1 inh 13µM, Pf growth 96h 3.7µM | Flu NS1 inh inactive
O=C(NCc1ccccc1)c1ccc(CN2CCOCC2)cc1	NS1 inh inconclusive | Flu NS1 inh inactive
CCCOc1ccc(C2NC(=S)NC(c3ccccc3)=C2C(=O)Nc2ccc(C)cc2)cc1OC (stereo not drawn)	Pf growth 48h 2.6µM, NS1 inh 13µM | Flu NS1 inh inactive
COc1ccc(C(=O)N/N=C(\C)c2ccc(NC(=O)Cc3ccccc3)cc2)c(OC)c1	Pf growth 96h inconclusive

Screening data (PubChem)
